Data taken from PubChem BioAssay (NCI).
About 83,000 compounds went through this panel and 20% of them were active in at least one assay; those are over-represented in the sample as a whole.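 Testing used 96-well plates and a 48-hour single-concentration exposure. Example: -40 means 40% of the starting cells died.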 Unmarked numbers belong to inactive results. The source made the active and inactive calls. How the source made its calls: active means growth percent below 10; inactive means the rest. *1 amine or outer side, *2 acyl side, *3 side chain or, on linkers, in order; H or OH if unused. Where a SMILES comes first, the peptide text is derived from it. Bridges are numbered along the chain shown (N, C = ends). Roman numbers before positions name the chains, in order. [ ]: non-standard residue; d: D form. Actinocin(1to9) = Cc1c2oc3c(C)ccc(C(=O)[*:2])c3nc-2c(C(=O)[*:1])c(N)c1=O; NMeV = CN[CH](C(=O)O)C(C)C; Sar = CNCC(=O)O

Assays:
Test in all cases: NCI-60 one-dose screen, 48 h (100 = growth as untreated, 0 = no growth, -100 = all killed)
HCT-15 colon = conditions: 10 µM unless noted
HT29 colon = conditions: 10 µM unless noted
SNB-75 CNS = conditions: 10 µM unless noted
U251 CNS = conditions: 10 µM unless noted
PC-3 prostate = conditions: 10 µM unless noted
SK-MEL-5 melanoma = conditions: 10 µM unless noted
LOX IMVI melanoma = conditions: 10 µM
SK-MEL-2 melanoma = conditions: 10 µM unless noted
EKVX NSCLC = conditions: 10 µM unless noted
UO-31 renal = conditions: 10 µM unless noted
TK-10 renal = conditions: 10 µM unless noted
ACHN renal = conditions: 10 µM unless noted
CAKI-1 renal = conditions: 10 µM unless noted
CCRF-CEM leukemia = conditions: 10 µM unless noted
MOLT-4 leukemia = conditions: 10 µM unless noted
SNB-19 CNS = conditions: 10 µM unless noted
UACC-62 melanoma = conditions: 10 µM unless noted
SK-MEL-28 melanoma = conditions: 10 µM unless noted
SN12C renal = conditions: 10 µM unless noted
A498 renal = conditions: 10 µM unless noted

Row | SMILES | growth (HCT-15 colon) | growth (HT29 colon) | growth (SNB-75 CNS) | growth (U251 CNS) | growth (PC-3 prostate) | growth (SK-MEL-5 melanoma) | growth (LOX IMVI melanoma) | growth (SK-MEL-2 melanoma) | growth (EKVX NSCLC) | growth (UO-31 renal) | growth (TK-10 renal) | growth (ACHN renal) | growth (CAKI-1 renal) | growth (CCRF-CEM leukemia) | growth (MOLT-4 leukemia) | growth (SNB-19 CNS) | growth (UACC-62 melanoma) | growth (SK-MEL-28 melanoma) | growth (SN12C renal) | growth (A498 renal)
1 | [Cl-].[Rh+3].c1ccc(-c2ccnc3c2ccc2c(-c4ccccc4)ccnc23)cc1.c1ccc(-c2ccnc3c2ccc2c(-c4ccccc4)ccnc23)cc1.c1ccc(-c2ccnc3c2ccc2c(-c4ccccc4)ccnc23)cc1 | 106% | 99% | 102% | 30.8% | 75.5% | -38.1% (active) | 88.7% | 95.9% | 81.1% | 51.4% | 107% | 93.6% | 86.1% | 76.2% | 104% | – | – | – | – | –
2 | N#CCc1cccc2ccccc12 | 100% | 96% | – | 108% | 90.9% | 104% | 108% | 95.1% | – | – | 98.3% | 103% | 103% | 91.9% | 92% | 110% | 111% | 94.7% | 110% | 109%
3 | Clc1ccc(Cc2nc3ccccc3s2)cc1 | 88% | 118% | 83.9% | – | 63% | 96.9% | 74.3% | 110% | 86.5% | 61.2% | – | 98.5% | 96.3% | 93.1% | 92.6% | – | – | 112% | 86.1% | 117%
4 | Oc1ccc(Cl)cc1C(c1cc(Cl)ccc1O)C(Cl)(Cl)Cl | 3.95% (active) | 4.03% (active) | 4.39% (active) | 11.8% | 6.26% (active) | 29.1% | -62.8% (active) | 49.2% | 13.7% | 40.8% | – | -7.96% (active) | 36.8% | 19.1% | 2.12% (active) | – | – | 38.8% | -4.47% (active) | 23.4%
5 | CCC(C)C1NC(=O)C(NC(=O)c2c3nc4c(C(=O)NC5C(=O)NC(C(C)CC)C(=O)N6CCCC6C(=O)N(C)CC(=O)N(C)C(C(C)C)C(=O)OC5C)ccc(C)c4oc-3c(C)c(=O)c2N)C(C)OC(=O)C(C(C)C)N(C)C(=O)CN(C)C(=O)C2CCCN2C1=O (stereo not given) (I: TIP[Sar][NMeV] / II: TIP[Sar][NMeV]; ester I:1-I:C, II:1-II:C; linker I:N-II:N via Actinocin(1to9); configuration not given here) | 2.48% (active) | 0.216% (active) | -87.2% (active) | 1.81% (active) | -3.84% (active) | – | 0.241% (active) | -43.2% (active) | 8.25% (active) | -15.6% (active) | – | – | -13.1% (active) | -5.99% (active) | -0.501% (active) | – | -67.8% (active) | – | 15.4% | –
6 | CCSc1nc2ccccc2o1 | 102% | 113% | – | 101% | 92.3% | 108% | 103% | – | 104% | 79.4% | 102% | 99% | 87.9% | 97.5% | 100% | 99.9% | – | 113% | 88.9% | 83.6%
7 | Cn1ccc(=Nc2ccc(NC(=O)c3ccc(N=c4ccn(C)c5ccc([N+](=O)[O-])cc45)cc3)cc2)cc1 | 98.2% | 73% | – | -17.5% (active) | 44% | 89.8% | 56.2% | 91.1% | 77.5% | 82.6% | 122% | 99.2% | 113% | 89.2% | 126% | -5.19% (active) | 70.1% | 87.3% | – | 97.6%
8 | CCCCC(CCc1ccc([N+](=O)[O-])cc1)(C(C)=O)C(=O)OCC (stereo not given) | 94.7% | 94.2% | – | 95.3% | 81.2% | 93.2% | 95.8% | 99.6% | – | 67.7% | 97.3% | 114% | 96.8% | 94.5% | 90.3% | 108% | 97.5% | 100% | 103% | 50.6%
9 | COC1=CC(=O)c2c(O)c3c(c(O)c2C1=O)CC(C)(O)OC3 (stereo not given) | 0.909% (active) | -10.8% (active) | 41.8% | 17.3% | 8.93% (active) | -92.4% (active) | 11.4% | -6.4% (active) | 23.2% | 33.8% | 66.1% | 27.6% | 34.4% | 19.5% | 14.5% | – | -14.2% (active) | – | 34.7% | 68.3%
